Where “and” joins values, the source holds several entries; their conditions need not be identical. Identical values can stand only once. Records with an inconclusive call do not appear. Calls of active or inactive are those of the source. Unless noted, calls come from the whole dose curve; as a rule, active = well fitted curve in the direction sought with a large enough effect; inconclusive = small, poorly fitted or top-dose-only effect, or another doubt; inactive = no such curve, though single readings can be large; an effect the other way counts as inactive or inconclusive. A value given as a limit tells only on which side of the number the result lay.

The nature of test [1]: Cell Viability - Hek293 (AID 427;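 active = compounds whose dose-response curve shows a full or clear partial loss of cell viability, called from curve shape rather than a numeric limit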;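 note: potency is the fitted concentration of half-maximal effect; cells exposed to compound for 40 hours at 37 °C before reading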). The note with it: qHTS. The essentials: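 HEK293 cells in complete medium were exposed to compound for 40 hr at 37 °C, then cellular ATP was read by CellTiter-Glo luminescence. Data were normalized to DMSO (basal) and 100 uM tamoxifen (100% inhibition), and AC50 came from Hill fits.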
In general terms: In qHTS, concentration-response curves come from the screen itself.

The nature of test [2]: Cell Viability - NIH 3T3 (AID 541).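 Note: plate controls were DMSO alone for no effect and tamoxifen positive control for full effect; nearly all actives have a fitted effect of over 25% in size.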 The note with it: NIH 3T3 cell viability, qHTS; activity change, negative = cytotoxicity: at 92.2 µM (top of the series). The essentials: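 Cells seeded at 1000/well, rested 5 hr at 37 °C, then dosed and incubated 40 hr at 37 °C. CellTiter-Glo added, 20 min room temperature, luminescence read. AC50 by Hill fit.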
A short description of test [3]: Cellular Toxicity (caspase-3) HepG2 (AID 654).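 Note: cells exposed to compound for 16 hours before reading; 0% = DMSO alone and 100% = caspase signal from 100 µM tamoxifen.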 The following applies: HepG2 caspase-3 activation, luminescence, 0% = DMSO only, 100% = tamoxifen; series mostly up to 92.2 µM. The essentials:
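Caspase 3/7 activation in HepG2 is measured as rising luminescence after a 16 hr treatment at 37 °C. Values are scaled between DMSO basal and 100 uM tamoxifen, and AC50 is fitted with the Hill equation.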

Test [4] can be described thus: Cellular Toxicity (caspase-3) Hek293 (AID 664).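 Note: cells exposed to compound for 16 h at 37 °C before readout.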 The note with it: HEK293 caspase-3 activation, DMSO = 0%, 100 µM tamoxifen = 100%; series mostly up to 92.2 µM. The essentials:
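qHTS, HEK293 (human embryonic kidney), 16 h cpd exposure in complete medium. Caspase-3/7 activation = luminescence increase; normalized to DMSO/100 uM tamoxifen; Hill-fit AC50.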

Test [5] is described as follows: Cellular Toxicity (caspase-3) NIH 3T3 (AID 666).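 Note: caspase signal read after 16 h compound exposure; 0% = DMSO basal and 100% = 100 µM tamoxifen stimulation.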 The note with it: NIH 3T3 caspase-3 activation, apoptosis/toxicity, 0% DMSO, 100% is 100 µM tamoxifen; series mostly up to 92.2 µM. The essentials: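 Cells were plated at 1000 per well and incubated 5 hr at 37°C, then compound was added for 16 hr. Caspase-Glo 3/7 reagent followed for 20 min at room temperature before luminescence was read.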

Test [6] can be described thus: MultiTox-Fluor Cytotoxicity Assay - LYMP1-003 - Live Cells (AID 962).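 Note: 0% = DMSO only and full loss = 92 µM tetraoctylammonium bromide; cytotoxic hits lower the live-cell protease signal.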 The note with it: LYMP1-003 lymphoblastoid cells, MultiTox-Fluor live-cell protease fluorescence; series mostly up to 92.2 µM. The essentials: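 Acute cytotoxicity is scored as a drop in live-cell protease activity in human lymphoblastoid LYMP1-003 cells after 16 hr compound exposure at 37 C. AC50 values come from Hill-equation modelling of concentration-response data.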

The nature of test [7]: Cell Viability - LYMP2-005 (AID 967).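 Note: plate controls were DMSO only for no effect and 92 µM tetraoctylammonium bromide control for full effect.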 The following applies: LYMP2-005 lymphoblastoid cell viability; series mostly up to 92.2 µM. The essentials: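 CellTiter-Glo luminescence (cellular ATP) read-out; LYMP2-005 lymphoblastoid cells, 2500/well, 5 h pre-incubation, then 24 h compound exposure at 37 C in complete medium. Tetraoctylammonium bromide positive control; AC50 by standard Hill fit.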

Test [8] in a line: Cell Viability - LYMP2-009 (AID 968).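 Note: 0% = DMSO alone and the full-kill end = tetraoctylammonium bromide at 92 µM; nearly all actives have a fitted effect of over 55% in size.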 The following applies: LYMP2-009 lymphoblastoid cell viability; series mostly up to 92.2 µM.
Test [9] is described as follows: Cell Viability - LYMP2-017 (AID 972).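 Note: cells exposed to compound for 24 hours at 37 °C; % is set by controls: 0 for no effect and ±100 for the full control effect; nearly all actives have a fitted effect of over 55% in size.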 The following applies: LYMP2-017 lymphoblastoid cell viability; series mostly up to 92.2 µM. The essentials:
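Cytotoxicity is scored as a concentration-dependent drop in cellular ATP in a human lymphoblastoid line after 24 hr treatment at 37 C. Values are AC50s from Hill-equation modelling.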

Test [10] can be described thus: Cell Viability - LYMP2-019 (AID 973).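 Note: 0% = DMSO alone and full effect = 92 µM tetraoctylammonium bromide; nearly all actives have a fitted effect of over 55% in size.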 The following applies: LYMP2-019 lymphoblastoid cell line viability; series mostly up to 92.2 µM. The essentials: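 Cytotoxicity is scored as a concentration-dependent drop in cellular ATP after cells (2500/well) receive compound for 24 hr at 37 C. Tetraoctylammonium bromide serves as positive control.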
A short description of test [11]: Cell Viability - LYMP2-021 (AID 974).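 Note: compound exposure lasts 24 hours at 37 °C; % is set by controls: 0 for no effect and ±100 for the full control effect; nearly all actives have a fitted effect of over 55% in size.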 The note with it: LYMP2-021 lymphoblastoid cells viability; series mostly up to 92.2 µM. The essentials:
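Loss of cellular ATP, measured with a luciferase-based CellTiter-Glo readout, serves as the toxicity signal in human lymphoblastoid cells treated for 24 hours at 37 C. Potency is reported as AC50 from a standard Hill model.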

Test [12] is described as follows: Cell Viability - LYMP2-016 (AID 984). The following applies: LYMP2-016 lymphoblastoid cell viability, qHTS; series mostly up to 92.2 µM. The essentials: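 Human lymphoblastoid cells (LYMP2-016), 2500/well in complete medium, preincubated 5 hr at 37 C, then compound-treated 24 hr at 37 C. Intracellular ATP read by CellTiter-Glo luminescence after 30 min at room temperature; AC50 from Hill-equation concentration-response fits.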

Test [13] in a line: Cell Viability - LYMP2-022 (AID 987). The note with it: LYMP2-022 lymphoblastoid cell viability; series mostly up to 92.2 µM. The essentials:
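Cells were seeded at 2500 per well, rested 5 hr at 37 C, and treated with titrated compounds for 24 hr at 37 C. Cellular ATP was then quantified by luciferase luminescence, and AC50 values were derived from Hill-modelled concentration-response curves.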

A short description of test [14]: Cell Viability - LYMP2-026 (AID 989). Note: % is set by controls: 0 for no effect and ±100 for the full control effect; nearly all actives have a fitted effect of over 50% in size. The following applies: LYMP2-026 lymphoblastoid cell viability, qHTS; series mostly up to 92.2 µM. The essentials: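 Cells are seeded at 2500 per well and held 5 hr at 37 C. Compounds are added in concentration series for 24 hr, then CellTiter-Glo reagent is applied and luminescence read.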
The nature of test [15]: qHTS assay for small molecule agonists of retinoid X receptor alpha signaling (AID 588544). The following applies: HEK293T RXRa-UAS-bla, beta-lactamase reporter, 18 h; 530 nm emission.
Test [16] in a line: qHTS assay for small molecule antagonists of retinoid X receptor alpha signaling (AID 588546).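 Note: cells stimulated with 9-cis-retinoic acid as agonist; % is set by controls: 0 for no effect and ±100 for the full control effect.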 The note with it: HEK293T RXRa-UAS-bla, beta-lactamase ratio, antagonist mode; measured here: W530 green channel, cytotoxicity proxy. The essentials: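 Beta-lactamase reporter inhibition, read as CCF4 fluorescence ratio (ex 405, em 460/530 nm) after 2 h at RT. HEK293T UAS-bla cells, 2500/well, were stimulated with 9-cis-RA at 500 or 100 nM final alongside test compound for 18 h at 37 C.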

Test [17] has as its target Voltage-gated inwardly rectifying potassium channel KCNH2 (Homo sapiens) (UniProt Q12809). Kind of test: qHTS Assay for Small Molecule Inhibitors of the Human hERG Channel Activity (AID 588834).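 Note: top concentration of the series differs between compounds; % is set by controls: 0 for no effect and ±100 for the full control effect; lower thallium flux fluorescence means stronger hERG block; nearly all actives have a fitted effect of over 50% in size.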 The note with it: U2OS BacMam hERG, FluxOR thallium flux fluorescence; series mostly up to 92.2 µM. The essentials:
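In hERG-transduced U2OS cells, dye-loaded for 1 hr at room temperature in dark, test compounds incubated 10 min at 37 °C before thallium stimulation. AC50 values derived by Hill modelling of concentration-response.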

Test [18] is described as follows: qHTS assay for small molecule disruptors of the mitochondrial membrane potential - 5 hr assay (AID 651755; calls by dose curve; note: % is set by controls: 0 for no effect and ±100 for the full control effect; nearly all actives have a fitted effect of over 40% in size). The following applies: JC-1-type ratio dye; series mostly up to 92.2 µM. The essentials: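 Seed HepG2 overnight, add compound, incubate 5 hr at 37C and 5% CO2, stain 30 min with Mito-MPS, then measure monomer (490/535 nm) and aggregate (540/590 nm) fluorescence.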

Test [19] has as its target Peroxisome proliferator-activated receptor alpha (Homo sapiens) (UniProt Q07869). Put plainly: qHTS assay for small molecule agonists of the peroxisome proliferator-activated receptor alpha (PPARalpha) signaling pathway (AID 651778). Note: % of control where 0% means no effect. The note with it: PathHunter PPARalpha complementation, chemiluminescence, 6 h; stronger effect = higher value. The essentials:
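Cells plated at 2,000/well and held overnight at 37 C, 5% CO2, then compound added by pin tool for 6 hr; after PathHunter detection reagent and 60 min at room temperature, chemiluminescence from enzyme complementation was read.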

Test [20] is described as follows: qHTS assay for small molecule agonists of the antioxidant response element (ARE) signaling pathway measured by Nrf2-dependant transcriptional activity (AID 720636; active = well fitted curve in the direction sought with a large enough effect in the repeat runs; an effect the other way counts as inactive or inconclusive;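 note: HepG2 cells with an ARE-driven luciferase reporter; % of control where 0% means no effect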). The note with it: ARE-luc HepG2, Nrf2 luciferase reporter, 16 h; series mostly up to 92.4 µM. The essentials:
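We exposed ARE-luc HepG2 cells, seeded in assay medium with 1% dialyzed FBS and allowed 6 hr to adhere, to test compounds overnight (16 hr, 37 C) before measuring luciferase with ONE-Glo.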

Voltage-gated inwardly rectifying potassium channel KCNH2 (Homo sapiens), sequence (Q12809 whole entry, looked up): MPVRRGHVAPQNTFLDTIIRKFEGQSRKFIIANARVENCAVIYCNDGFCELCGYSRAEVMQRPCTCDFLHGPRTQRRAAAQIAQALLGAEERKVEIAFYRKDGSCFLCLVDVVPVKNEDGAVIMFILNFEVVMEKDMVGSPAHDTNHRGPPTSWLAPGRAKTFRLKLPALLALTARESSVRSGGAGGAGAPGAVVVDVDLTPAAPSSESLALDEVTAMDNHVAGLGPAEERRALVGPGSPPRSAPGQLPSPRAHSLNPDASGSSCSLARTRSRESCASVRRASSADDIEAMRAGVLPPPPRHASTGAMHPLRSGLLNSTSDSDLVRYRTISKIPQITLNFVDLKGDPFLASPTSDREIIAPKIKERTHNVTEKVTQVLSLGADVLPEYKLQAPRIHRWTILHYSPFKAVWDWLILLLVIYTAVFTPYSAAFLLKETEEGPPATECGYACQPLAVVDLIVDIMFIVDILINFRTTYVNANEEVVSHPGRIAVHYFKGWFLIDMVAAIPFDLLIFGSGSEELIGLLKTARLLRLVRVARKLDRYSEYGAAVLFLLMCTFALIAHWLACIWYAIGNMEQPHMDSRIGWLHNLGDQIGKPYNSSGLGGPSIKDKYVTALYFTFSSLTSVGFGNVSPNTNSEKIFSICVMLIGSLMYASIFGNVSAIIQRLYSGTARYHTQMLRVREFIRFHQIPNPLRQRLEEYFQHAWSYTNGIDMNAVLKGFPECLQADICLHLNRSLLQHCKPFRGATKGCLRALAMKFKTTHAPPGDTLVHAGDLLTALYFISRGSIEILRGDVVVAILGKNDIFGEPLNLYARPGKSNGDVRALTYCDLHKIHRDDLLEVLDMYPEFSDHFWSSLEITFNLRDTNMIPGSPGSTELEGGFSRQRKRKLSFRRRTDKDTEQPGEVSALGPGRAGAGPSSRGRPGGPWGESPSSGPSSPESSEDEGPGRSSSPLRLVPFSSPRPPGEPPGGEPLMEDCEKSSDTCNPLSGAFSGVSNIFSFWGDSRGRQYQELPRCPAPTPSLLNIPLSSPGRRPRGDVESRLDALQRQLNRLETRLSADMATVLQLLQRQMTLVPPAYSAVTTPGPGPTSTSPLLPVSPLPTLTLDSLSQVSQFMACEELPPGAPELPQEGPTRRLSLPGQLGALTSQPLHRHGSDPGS
Peroxisome proliferator-activated receptor alpha (Homo sapiens), sequence (Q07869 whole entry, looked up): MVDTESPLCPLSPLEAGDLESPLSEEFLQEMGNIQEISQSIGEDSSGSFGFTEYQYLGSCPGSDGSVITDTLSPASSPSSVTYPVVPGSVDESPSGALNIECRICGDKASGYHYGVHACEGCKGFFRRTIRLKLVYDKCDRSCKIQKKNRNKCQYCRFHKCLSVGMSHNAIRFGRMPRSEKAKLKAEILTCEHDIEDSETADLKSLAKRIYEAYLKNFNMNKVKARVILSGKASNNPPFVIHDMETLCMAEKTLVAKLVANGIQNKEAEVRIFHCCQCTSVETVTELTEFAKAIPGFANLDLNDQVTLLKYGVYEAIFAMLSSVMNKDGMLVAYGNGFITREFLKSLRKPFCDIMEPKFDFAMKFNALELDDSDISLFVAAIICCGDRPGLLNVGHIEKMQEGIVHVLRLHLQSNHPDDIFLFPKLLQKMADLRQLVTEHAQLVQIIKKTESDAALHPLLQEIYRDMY

`ClC(Cl)(Cl)c1ccccc1`: the Potency in test [1] was > 92 µM (inactive). Besides, the activity change, negative = cytotoxicity in [2] was -19.1% (inactive) and -4.39% (inactive). Also, the result in test [3], in test [4], in test [5] and in test [20] was inactive. Besides, the Potency result in [6], in test [7], in [8], in test [9], in [10] and in test [11] was “inactive” throughout. Also, the Potency entry in test [12], in test [13], in test [14], in [17] and in test [18] was “inactive” each time. Further, the max response in test [15] was 2.72% and -9.44%; in test [16] it was -5.33% and -1.27%; in [19], -2.9% (inactive) and -5.05% (inactive).

On to `S=C=Nc1cccc2ccccc12`, for which the Potency in [1] is > 92 µM (inactive). Also, in [2], the activity change, negative = cytotoxicity is 1.16% (inactive). The molecule was called inactive in test [3], in test [4], in test [5] and in test [20]. Also, the Potency entry in test [6], in test [7], in [8], in test [9], in test [10] and in test [11] was “inactive” in each case. Moreover, the Potency result in test [12], in test [13], in test [14], in test [17] and in [18] was “inactive” throughout. Moreover, the max response is 6.51% in test [15], -0.704% in test [16] and 5.47% (inactive) in test [19].

On to `Oc1ccc(Cl)cc1Cl`, for which the Potency in [1] was > 92 µM (inactive). In addition, in [2], the activity change, negative = cytotoxicity was -8.01% (inactive). Besides, the molecule was classed as inactive in test [3], in [4], in [5] and in [20]. Besides, the Potency result in test [6], in test [7], in [8], in [9], in [10] and in [11] was “inactive” each time. Moreover, the Potency entry in test [12], in test [13], in test [14], in test [17] and in [18] was “inactive” in each case. Further, the max response in [15] was 1.97%; in [16] it was -7.11% and -14.1%; in test [19] it was 1.17% (inactive) and -0.592% (inactive).

`CCCC(=O)Cl`: the Potency in [1] is > 92 µM (inactive). In addition, the activity change, negative = cytotoxicity in test [2] was -0.413% (inactive). Besides, the molecule was called inactive in test [3], in test [4], in test [5] and in test [20]. For the same molecule, the Potency entry in [6], in test [7], in test [8], in [9], in [10] and in test [11] was “inactive” throughout. The Potency result in test [12], in [13], in [14], in test [17] and in test [18] was “inactive” in each case. Moreover, the results for the max response in test [15], in test [16] and in test [19] were -4.61%, -5.53% and -5.49% (inactive), respectively.

In the case of `[O-][Br+2]([O-])O`, the Potency in [1] is > 92 µM (inactive). Besides, the activity change, negative = cytotoxicity in [2] was 0.18% (inactive) and -3.06% (inactive). Besides, the outcome in test [3], in test [4], in test [5] and in test [20] was inactive. Besides, the Potency entry in test [7], in test [8], in test [9], in test [10], in [11] and in test [12] was “inactive” each time. Moreover, the Potency result in test [13], in test [14], in [17] and in test [18] was “inactive” each time. Moreover, the max response was 8.99% and 2.4% in test [15]; -4.01% and -4.2% in test [16]; 8.01% (inactive) and -0.25% (inactive) in [19].
